This is a sample that favours compounds with a hit; in the whole collection about 0.51% have one here.
E coli growth-1 – E. coli growth inhibition; AID 1053175; OD600 absorbance (no concentration beside the values); hit rate 0.21% among 330,000; Escherichia coli growth, OD600, 23 h; stronger effect = lower value;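 active means OD600 absorbance below the run mean of sample wells minus 3.6 SD, in any replicate, cut at about 0.56 in these data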
E coli growth-2 – bacterial growth inhibition, counter-screen for AddAB inhibitors; E. coli V3065 growth, OD600 absorbance, 18 h; inhibition, % at 11.9 µM; hit rate 0.27% among 330,000;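 active means inhibition above the campaign's mean inhibition across all tested compounds plus 3 SD, cut at about 9.9% in these data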;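 further: uninfected addAB+ strain grown without phage in ampicillin broth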
Tat transport – inhibitors of E. coli Tat protein transport | E. coli MC4100 TorA-mCherry Tat export, fluorescence | AID 488895 | hit rate 0.036% among 340,000 | inhibition, % at 10 µM;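 active means mean replicate inhibition at least 50% and at least half of replicates individually reaching 50%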;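 further: exported cargo escapes ClpAP degradation while cytoplasmic cargo is degraded and loses fluorescence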
phage Ecoli inh – E. coli growth loss with phage present; growth absorbance; inhibition, % at 11.9 µM; hit rate 0.26% among 360,000; AID 651602; in the data active means inhibition above about 11%
AddAB inh – less growth of phage-infected E. coli with AddAB | E. coli expressing H. pylori AddAB, absorbance growth | inhibition, % at 11.9 µM | hit rate 0.29% among 330,000 | AID 435030; in the data active means inhibition above about 12%
AddAB conf – confirmation screen: growth loss of phage-infected E. coli expressing H. pylori AddAB; inhibition, % at 11.9 µM; hit rate 64% among 880; E. coli V3065 expressing H. pylori AddAB, T4 phage, OD; T4 phage with gene 2 nonsense mutations; shares compounds with AddAB inh;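 active means mean inhibition above a set limit taken from the earlier primary screen, cut at about 13% in these data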;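 further: higher means less bacterial growth since AddAB block lets phage replicate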
RecBCD counter – reduces growth of phage-infected RecBCD+ E. coli, AddAB inhibitor counter-screen | shares compounds with AddAB inh | AID 488955 | hit rate 73% among 880 | inhibition, % at 11.9 µM | E. coli V66 + mutant T4 phage, OD growth;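 active means mean inhibition above the mean of solvent-only control wells plus 3 SD, cut at about 4% in these data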;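 further: optical density read after an 18 h incubation at 37 °C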
bact viab count – counter-screen: bacterial growth inhibition; shares compounds with AddAB inh; bacterial viability, absorbance (AddAB counterscreen); inhibition, % at 11.9 µM; hit rate 35% among 880; in the data active means inhibition above about 25%
RecBCD conf – confirmation: growth loss of phage-infected RecBCD+ E. coli (RecBCD inhibitor screen); shares compounds with phage Ecoli inh; E. coli V66 + T4 2- phage, growth OD; inhibition, % at 11.9 µM; hit rate 45% among 890;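 active means mean inhibition over triplicates exceeding the hit threshold derived in the original primary screen, cut at about 11% in these data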
Ecoli viability – bacterial viability inhibition counter-screen for RecBCD | shares compounds with phage Ecoli inh | E. coli viability, absorbance (OD) growth | inhibition, % at 11.9 µM | hit rate 29% among 890; in the data active means inhibition above about 20%;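 further: E. coli strain V66 grown with compound alone and no phage infection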
AddAB counter – growth loss of phage-infected AddAB E. coli, RecBCD counter-screen; shares compounds with phage Ecoli inh; E. coli expressing H. pylori AddAB + T4 phage, OD growth; gene 2 mutant T4, recBCD-deleted host; inhibition, % at 11.9 µM; hit rate 45% among 890;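 active means mean inhibition above the solvent-only control wells' mean plus 3 SD, cut at about 22% in these data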;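 further: higher means less bacterial growth from phage killing when AddAB is blocked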
Hits are given with their value; – = inactive; · = not tested or not shown; + = active, no number; ! = a repeat was not active.

SMILES | E coli growth-1 | E coli growth-2 | Tat transport | phage Ecoli inh | AddAB inh | others
Cc1nc2c(=O)n(C)c(=O)nc-2n(C)n1 | 0.049 | 42 | – | 42 | 41 | AddAB conf=48;RecBCD counter=39;bact viab count=42;RecBCD conf=43;Ecoli viability=48;AddAB counter=61
Oc1c(Br)c(Br)c(Br)c(Br)c1Br | · | 15 | – | · | 18 | AddAB conf=22;RecBCD counter=20;bact viab count=–
c1ccc(-c2nc(N3CCOCC3)s[n+]2-c2ccccc2)cc1 | 0.52 | – | – | – | –
C#C[C@]1(O)CCC2C3CCC4=CC(=O)CC[C@]4(C)C3CC[C@@]21C (stereo partly drawn) | – | · | · | · | ·
COP(=O)(OC)C(C=O)=NNc1ccc([N+](=O)[O-])cc1 | – | · | · | · | ·
CN(C)C1C(=O)C(C(N)=O)=C(O)[C@@]2(O)C(=O)C3=C(O)c4c(O)cccc4[C@@](C)(O)C3C(O)C12 (stereo partly drawn) | 0.07 | · | · | · | ·
COC(=O)C1=C(c2ccc(OCc3ccccc3)cc2)CC2CCC1N2C(=O)NCCCc1ccccc1 (stereo not drawn) | – | · | · | · | ·
Fc1ccc(CNCCc2ccccc2)cc1 | – | – | – | – | –
Nc1nonc1C(=O)N/N=C/c1ccc([N+](=O)[O-])o1 | · | – | – | 18.4 | 16.6 | AddAB conf=98.5;RecBCD counter=6.7;bact viab count=–;RecBCD conf=–;Ecoli viability=–;AddAB counter=61.1
COC(=O)C1=C(c2cccc(OCc3ccccc3)c2)CC2CCC1N2C(=O)NCc1ccccc1OC (stereo not drawn) | – | · | · | · | ·
COc1cc2cc(C(=O)N3CC(COS(C)(=O)=O)c4ccc(O)cc43)[nH]c2c(OC)c1OC (stereo not drawn) | · | · | 58 | · | ·
CCn1nc(-c2ccccc2)nc2c(=O)n(C)c(=O)nc1-2 | – | – | – | · | –
O=c1[nH]c(=S)n(C2CC2)c(O)c1C=NCc1ccc(F)cc1 | – | 15 | – | – | 27 | AddAB conf=62;RecBCD counter=–;bact viab count=26
CN(C)[C@@H]1C(=O)C(C(N)=O)=C(O)[C@@]2(O)C(=O)C3=C(O)c4c(O)ccc(Cl)c4[C@@](C)(O)[C@H]3C[C@@H]12 | · | 80.6 | 162.7 | 91.4 | 78.8 | AddAB conf=98.7;RecBCD counter=94.6;bact viab count=99.2;RecBCD conf=96.6;Ecoli viability=102.4;AddAB counter=99.8
COC(=O)C1=C(c2cccc(C#N)c2)CC2CCC1N2C(=O)N1CCC(O)CC1 (stereo not drawn) | – | · | · | · | ·
COC(=O)C1=C(c2ccc(F)cc2F)CC2CCC1N2C(=O)NCCNC(C)=O (stereo not drawn) | – | · | · | · | ·
CN1/C(=C\C=C\C2=[N+](C)c3ccc4ccccc4c3C2(C)C)C(C)(C)c2ccccc21 | · | 51 | · | · | 30 | AddAB conf=77;RecBCD counter=66;bact viab count=78
C[n+]1ccc(-c2cc[n+](C)cc2)cc1 | – | 10.3 | – | 21.5 | – | RecBCD conf=13.0!;Ecoli viability=–;AddAB counter=21.3
C[C@]12NC(Cc3ccccc31)c1ccccc12 | – | · | · | · | ·
CN(C)[C@@H]1C(=O)C(C(N)=O)=C(O)[C@@]2(O)C(=O)C3=C(O)c4c(O)cccc4[C@@](C)(O)[C@H]3[C@H](O)[C@@H]12 | · | – | – | – | –
CCCCCCC[n+]1ccc(-c2cc[n+](CCCCCCC)cc2)cc1 | – | 24.9 | – | 19.3 | 31.4 | AddAB conf=–;RecBCD counter=18.9;bact viab count=–;RecBCD conf=–;Ecoli viability=–;AddAB counter=–
CC1=NN(c2ccccc2)C(=O)C1C=C1C(=O)NC(=O)N(c2cc(C)cc(C)c2)C1=O (stereo not drawn) | – | · | · | · | ·
O=c1[nH]c(=O)n(-c2ccc(Cl)cc2)c(O)c1C=Nc1ccc(S(=O)(=O)Nc2nccs2)cc1 | · | – | – | 12 | – | RecBCD conf=–;Ecoli viability=–;AddAB counter=25
CC1CCC2C(C)C(=O)OC3OC4(C)CCC1C32OO4 (stereo not drawn) | 0.43 | – | – | – | –
CC=C1CC(C)[C@](O)(CO)C(=O)OCC2=CCN3CCC(OC1=O)C23 (stereo partly drawn) | – | · | · | · | ·
SMILES | E coli growth-1 | E coli growth-2 | Tat transport | phage Ecoli inh | AddAB inh | others
C1=C(CCNCc2ccccc2)CCCC1 | 0.45 | – | – | – | –
O=c1[nH]c(=S)n(C2CC2)c(O)c1C=NCc1cccnc1 | – | – | · | · | –
CCN(CC)S(=O)(=O)c1ccc(N=Cc2c(O)n(-c3ccccc3)c(=O)[nH]c2=O)cc1 | – | – | – | – | –
O=C1C2CCN(CC2)C1Cc1ccc2ccccc2c1O (stereo not drawn) | – | · | · | · | ·
CCC1C(=O)OCC1Cc1cncn1C (stereo not drawn) | – | · | · | · | ·
COC(=O)C1C(O)C(C)C(O)C(C)C=CC=C(C)C(=O)Nc2c(C)c(OC(C)=O)c3c(c2O)C(=O)C(C)=C2OCOC(=C23)C(C)=CC(C)(O)C(O)C(C)C1O (stereo not drawn) | 0.12 | · | · | · | ·
CCCNC1=C(C)C(=O)C2=C(C1=O)C(COC(N)=O)[C@]1(OC)C3NC3CN21 (stereo partly drawn) | 0.13 | 46 | – | 23 | 44 | AddAB conf=98;RecBCD counter=45;bact viab count=82
COC(=O)C1=C(c2ccc(OCc3ccccc3)cc2)CC2CCC1N2C(=O)NCc1ccccc1 (stereo not drawn) | – | · | · | · | ·
CN(C)C1C(=O)C(C(N)=O)=C(O)[C@@]2(O)C(=O)C3=C(O)c4c(O)cccc4[C@@](C)(O)C3CC12 (stereo partly drawn) | 0.065 | · | · | · | ·
Cc1ccccc1[N+](=O)[O-] | – | – | – | – | –
COC(=O)C1=C(c2cccc(OC)c2OC)CC2CCC1N2C(=O)NCc1ccco1 (stereo not drawn) | – | · | · | · | ·
C[CH2][Hg][S]c1ccccc1C(=O)O | 0.0605 | 101.0 | – | + | + | AddAB conf=+;RecBCD counter=+;bact viab count=98.4;RecBCD conf=+;Ecoli viability=105.5;AddAB counter=+
COc1ccc(CC2=NCCc3cc(OC)c(OC)cc32)cc1OC | · | · | · | – | ·
c1ccc2c[n+](CCCCCCCCCC[n+]3ccc4ccccc4c3)ccc2c1 | · | · | · | – | ·
COC(=O)C1=C(c2ccc(-c3ccccc3)c(F)c2)CC2CCC1N2C(=O)NCCOc1ccc(OC)cc1 (stereo not drawn) | – | · | · | · | ·
Oc1cc(Cl)ccc1Oc1ccc(Cl)cc1Cl | 0.046 | 97.7 | 137.3 | 97.0 | 96.6 | RecBCD conf=98.8;Ecoli viability=100.1;AddAB counter=99.0
